# Measured values published in paper PMC7862700, “An all-to-all approach to the identification of sequence-specific readers for epigenetic DNA modifications on cytosine”.
# How the values were obtained:
# Test in all cases: DAPPL (digital affinity profiling via proximity ligation, sequencing); 10 mM Tris-HCl pH 7.5, 50 mM NaCl, 1 mM DTT, 4% glycerol, room temperature, 30 min; GST-TFs on glutathione beads, 16-mer random dsDNA library, 0.1% formaldehyde crosslink after washing; high values mean tight binding
# FLI1 = molecular target: T1, FLI1 (Homo sapiens, UniProt Q01543 1-452); conditions: protein: recombinant; tags: N-terminal GST; dsDNA, one strand shown
# T1 sequence: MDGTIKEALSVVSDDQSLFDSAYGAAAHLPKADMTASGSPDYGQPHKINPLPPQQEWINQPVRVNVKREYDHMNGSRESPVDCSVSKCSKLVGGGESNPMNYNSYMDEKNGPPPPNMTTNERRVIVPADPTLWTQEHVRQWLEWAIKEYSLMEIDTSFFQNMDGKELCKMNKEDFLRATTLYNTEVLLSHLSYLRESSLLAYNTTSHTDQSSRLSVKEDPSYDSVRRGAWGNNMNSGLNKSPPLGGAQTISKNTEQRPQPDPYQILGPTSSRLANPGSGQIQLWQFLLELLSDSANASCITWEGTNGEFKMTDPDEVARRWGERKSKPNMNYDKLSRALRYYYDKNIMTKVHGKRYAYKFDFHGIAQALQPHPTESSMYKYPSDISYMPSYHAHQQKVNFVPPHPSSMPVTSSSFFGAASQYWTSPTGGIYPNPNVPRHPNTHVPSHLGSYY
# Method in brief: (§1)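 A tag-only sample was pooled with DNA-barcoded human transcription factors that had been expressed in yeast as GST fusions and captured on glutathione beads. The pools were incubated for 30 min at room temperature with 200 nmole of a random double-stranded 16-mer DNA library in Tris/NaCl/DTT/glycerol buffer, then washed, crosslinked with 0.1% formaldehyde, proximity-ligated (BsaI/T4 ligase, 1 h, 37 °C), PCR-amplified and sequenced on an Illumina NextSeq500. Binding signal is each hexamer's read frequency for a factor divided by its frequency for the tag-only sample.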
# ELK1 = molecular target: T2, ELK1 (Homo sapiens, UniProt P19419 1-428); conditions: protein: recombinant; tags: N-terminal GST; dsDNA, one strand shown
# T2 sequence: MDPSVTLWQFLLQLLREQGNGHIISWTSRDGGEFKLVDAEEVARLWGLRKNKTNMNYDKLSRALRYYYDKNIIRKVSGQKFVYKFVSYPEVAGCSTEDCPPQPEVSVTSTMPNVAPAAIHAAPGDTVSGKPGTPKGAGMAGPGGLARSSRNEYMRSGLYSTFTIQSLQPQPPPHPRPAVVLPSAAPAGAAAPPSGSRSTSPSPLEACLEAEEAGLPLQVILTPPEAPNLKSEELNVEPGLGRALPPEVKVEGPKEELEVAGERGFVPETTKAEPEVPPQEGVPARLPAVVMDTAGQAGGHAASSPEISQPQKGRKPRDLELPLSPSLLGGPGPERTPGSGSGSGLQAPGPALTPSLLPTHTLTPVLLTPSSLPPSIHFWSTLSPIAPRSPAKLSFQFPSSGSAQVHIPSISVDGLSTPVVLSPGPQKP
# Method in brief: as §1
# GABPA = molecular target: T3, GABPA (Homo sapiens, UniProt Q06546 1-454); conditions: protein: recombinant; tags: N-terminal GST; dsDNA, one strand shown
# T3 sequence: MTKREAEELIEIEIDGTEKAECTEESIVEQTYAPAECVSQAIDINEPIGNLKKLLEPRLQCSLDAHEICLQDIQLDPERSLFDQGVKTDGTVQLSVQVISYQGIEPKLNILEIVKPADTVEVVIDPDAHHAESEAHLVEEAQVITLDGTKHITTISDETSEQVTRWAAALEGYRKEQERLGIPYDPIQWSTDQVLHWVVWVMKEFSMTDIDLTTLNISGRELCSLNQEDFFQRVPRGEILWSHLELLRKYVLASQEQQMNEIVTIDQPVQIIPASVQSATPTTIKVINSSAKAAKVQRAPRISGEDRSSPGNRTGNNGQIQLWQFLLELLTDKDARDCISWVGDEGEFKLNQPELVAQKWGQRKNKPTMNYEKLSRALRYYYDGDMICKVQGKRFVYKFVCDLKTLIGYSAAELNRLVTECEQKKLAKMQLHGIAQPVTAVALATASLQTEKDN
# Method in brief: as §1
# ERG = molecular target: T4, ERG (Homo sapiens, UniProt P11308 1-479); conditions: protein: recombinant; tags: N-terminal GST; dsDNA, one strand shown
# T4 sequence: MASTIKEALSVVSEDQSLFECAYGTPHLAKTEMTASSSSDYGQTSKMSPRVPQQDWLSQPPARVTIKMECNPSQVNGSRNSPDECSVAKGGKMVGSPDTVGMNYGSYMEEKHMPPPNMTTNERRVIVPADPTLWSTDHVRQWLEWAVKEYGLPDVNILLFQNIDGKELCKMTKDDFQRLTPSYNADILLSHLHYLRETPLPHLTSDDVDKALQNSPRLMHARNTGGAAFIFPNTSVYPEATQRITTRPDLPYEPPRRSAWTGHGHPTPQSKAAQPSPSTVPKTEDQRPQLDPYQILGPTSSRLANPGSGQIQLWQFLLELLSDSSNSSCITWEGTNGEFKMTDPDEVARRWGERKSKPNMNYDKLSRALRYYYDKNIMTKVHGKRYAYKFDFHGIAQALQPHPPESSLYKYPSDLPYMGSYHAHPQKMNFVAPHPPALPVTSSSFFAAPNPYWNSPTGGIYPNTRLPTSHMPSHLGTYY
# Method in brief: as §1
# ELF1 = ELF1 (Homo sapiens, UniProt P32519 1-619); conditions: protein: recombinant; tags: N-terminal GST; dsDNA, one strand shown
# Method in brief: as §1
# EHF = molecular target: T5, EHF (Homo sapiens, UniProt Q9NZC4 1-300); conditions: protein: recombinant; tags: N-terminal GST; dsDNA, one strand shown
# T5 sequence: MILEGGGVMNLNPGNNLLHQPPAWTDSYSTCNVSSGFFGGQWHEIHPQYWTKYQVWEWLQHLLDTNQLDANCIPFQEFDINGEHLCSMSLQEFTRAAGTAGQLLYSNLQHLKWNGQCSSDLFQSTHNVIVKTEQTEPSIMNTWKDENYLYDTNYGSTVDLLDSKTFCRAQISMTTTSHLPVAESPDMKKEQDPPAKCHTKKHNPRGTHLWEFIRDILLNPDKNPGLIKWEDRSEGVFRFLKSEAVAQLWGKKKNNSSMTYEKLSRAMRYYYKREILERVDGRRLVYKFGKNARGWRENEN
# Method in brief: as §1
# SPI1 = SPI1 (Homo sapiens, UniProt P17947 1-270); conditions: protein: recombinant; tags: N-terminal GST; dsDNA, one strand shown
# Method in brief: as §1
# SPIB = SPIB (Homo sapiens, UniProt Q01892 1-262); conditions: protein: recombinant; tags: N-terminal GST; dsDNA, one strand shown
# Method in brief: as §1
# ELK3 = molecular target: T6, ELK3 (Homo sapiens, UniProt P41970 1-407); conditions: protein: recombinant; tags: N-terminal GST; dsDNA, one strand shown
# T6 sequence: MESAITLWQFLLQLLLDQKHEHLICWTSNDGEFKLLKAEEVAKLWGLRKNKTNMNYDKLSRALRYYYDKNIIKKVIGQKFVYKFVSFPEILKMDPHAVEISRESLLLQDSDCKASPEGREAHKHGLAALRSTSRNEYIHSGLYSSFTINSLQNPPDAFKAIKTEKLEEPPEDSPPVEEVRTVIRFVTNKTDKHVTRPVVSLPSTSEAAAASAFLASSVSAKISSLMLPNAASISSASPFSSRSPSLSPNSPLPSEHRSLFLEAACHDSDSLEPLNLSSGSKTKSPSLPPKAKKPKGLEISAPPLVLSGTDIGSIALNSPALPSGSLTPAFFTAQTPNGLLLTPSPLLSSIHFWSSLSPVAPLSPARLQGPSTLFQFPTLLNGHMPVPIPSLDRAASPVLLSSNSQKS
# Method in brief: as §1
# FEV = molecular target: T7, FEV (Homo sapiens, UniProt Q99581 1-238); conditions: protein: recombinant; tags: N-terminal GST; dsDNA, one strand shown
# T7 sequence: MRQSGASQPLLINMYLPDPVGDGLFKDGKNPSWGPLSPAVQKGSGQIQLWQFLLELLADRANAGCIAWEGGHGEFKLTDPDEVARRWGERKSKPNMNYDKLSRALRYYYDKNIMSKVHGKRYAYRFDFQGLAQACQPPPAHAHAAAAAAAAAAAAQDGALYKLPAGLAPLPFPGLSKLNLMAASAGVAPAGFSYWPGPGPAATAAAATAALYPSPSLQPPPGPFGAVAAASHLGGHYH
# Method in brief: as §1
# ETV5 = ETV5 (Homo sapiens, UniProt P41161 1-510); conditions: protein: recombinant; tags: N-terminal GST; dsDNA, one strand shown
# Method in brief: as §1
# HSF1 = HSF1 (Homo sapiens, UniProt Q00613 1-529); conditions: protein: recombinant; tags: N-terminal GST; chain copies: 3; dsDNA, one strand shown
# Method in brief: as §1
# SPIC = molecular target: T8, SPIC (Homo sapiens, UniProt Q8N5J4 1-248); conditions: protein: recombinant; tags: N-terminal GST; dsDNA, one strand shown
# T8 sequence: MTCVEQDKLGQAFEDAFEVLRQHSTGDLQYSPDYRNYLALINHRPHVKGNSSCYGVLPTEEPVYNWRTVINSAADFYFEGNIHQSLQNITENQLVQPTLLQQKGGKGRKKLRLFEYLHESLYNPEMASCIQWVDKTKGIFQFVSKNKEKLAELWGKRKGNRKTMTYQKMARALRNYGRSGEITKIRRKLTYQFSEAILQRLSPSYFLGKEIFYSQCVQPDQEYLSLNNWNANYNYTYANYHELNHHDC
# Method in brief: as §1
# ELF4 = ELF4 (Homo sapiens, UniProt Q99607 1-663); conditions: protein: recombinant; tags: N-terminal GST; dsDNA, one strand shown
# Method in brief: as §1
# ELK4 = molecular target: T9, ELK4 (Homo sapiens, UniProt P28324-2 1-405); conditions: protein: recombinant; tags: N-terminal GST; dsDNA, one strand shown
# T9 sequence: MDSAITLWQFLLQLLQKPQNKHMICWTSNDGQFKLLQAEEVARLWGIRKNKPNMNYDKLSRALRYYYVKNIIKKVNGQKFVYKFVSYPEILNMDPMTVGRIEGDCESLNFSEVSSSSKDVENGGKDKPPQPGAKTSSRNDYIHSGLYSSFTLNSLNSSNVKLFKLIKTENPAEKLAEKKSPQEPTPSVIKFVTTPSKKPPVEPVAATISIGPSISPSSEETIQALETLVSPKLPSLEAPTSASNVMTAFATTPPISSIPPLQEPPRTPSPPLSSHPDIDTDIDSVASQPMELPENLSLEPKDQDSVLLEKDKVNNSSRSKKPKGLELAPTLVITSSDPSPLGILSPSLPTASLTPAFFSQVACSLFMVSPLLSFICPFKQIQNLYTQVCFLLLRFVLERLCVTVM
# Method in brief: as §1
# ETV2 = molecular target: T10, ETV2 (Homo sapiens, UniProt O00321 1-342); conditions: protein: recombinant; tags: N-terminal GST; dsDNA, one strand shown
# T10 sequence: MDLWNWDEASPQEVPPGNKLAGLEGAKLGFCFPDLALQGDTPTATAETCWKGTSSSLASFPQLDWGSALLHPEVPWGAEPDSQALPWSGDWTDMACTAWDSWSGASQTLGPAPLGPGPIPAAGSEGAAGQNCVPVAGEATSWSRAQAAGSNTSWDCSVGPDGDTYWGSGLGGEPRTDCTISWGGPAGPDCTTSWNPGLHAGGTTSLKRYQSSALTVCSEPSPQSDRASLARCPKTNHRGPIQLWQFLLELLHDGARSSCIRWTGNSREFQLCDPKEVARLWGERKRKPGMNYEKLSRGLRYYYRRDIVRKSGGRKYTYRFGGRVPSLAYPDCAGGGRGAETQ
# Method in brief: as §1
# ELF3 = molecular target: T11, ELF3 (Homo sapiens, UniProt P78545 1-371); conditions: protein: recombinant; tags: N-terminal GST; dsDNA, one strand shown
# T11 sequence: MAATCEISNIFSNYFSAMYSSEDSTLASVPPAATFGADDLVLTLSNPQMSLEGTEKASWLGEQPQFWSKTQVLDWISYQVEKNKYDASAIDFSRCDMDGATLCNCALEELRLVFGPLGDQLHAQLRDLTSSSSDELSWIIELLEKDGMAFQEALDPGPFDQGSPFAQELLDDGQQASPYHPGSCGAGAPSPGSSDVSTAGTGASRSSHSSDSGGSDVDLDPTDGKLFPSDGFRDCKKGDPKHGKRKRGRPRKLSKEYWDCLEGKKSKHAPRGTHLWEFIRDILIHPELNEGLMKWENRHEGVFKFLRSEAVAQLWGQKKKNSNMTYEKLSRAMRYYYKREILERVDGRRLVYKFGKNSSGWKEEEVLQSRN
# Method in brief: as §1
# CRX = CRX (Homo sapiens, UniProt O43186 1-299); conditions: protein: recombinant; tags: N-terminal GST; dsDNA, one strand shown
# Method in brief: as §1
# ETV1 = ETV1 (Homo sapiens, UniProt P50549 1-477); conditions: protein: recombinant; tags: N-terminal GST; dsDNA, one strand shown
# Method in brief: as §1
# Sequence of ETV1 (P50549 whole entry): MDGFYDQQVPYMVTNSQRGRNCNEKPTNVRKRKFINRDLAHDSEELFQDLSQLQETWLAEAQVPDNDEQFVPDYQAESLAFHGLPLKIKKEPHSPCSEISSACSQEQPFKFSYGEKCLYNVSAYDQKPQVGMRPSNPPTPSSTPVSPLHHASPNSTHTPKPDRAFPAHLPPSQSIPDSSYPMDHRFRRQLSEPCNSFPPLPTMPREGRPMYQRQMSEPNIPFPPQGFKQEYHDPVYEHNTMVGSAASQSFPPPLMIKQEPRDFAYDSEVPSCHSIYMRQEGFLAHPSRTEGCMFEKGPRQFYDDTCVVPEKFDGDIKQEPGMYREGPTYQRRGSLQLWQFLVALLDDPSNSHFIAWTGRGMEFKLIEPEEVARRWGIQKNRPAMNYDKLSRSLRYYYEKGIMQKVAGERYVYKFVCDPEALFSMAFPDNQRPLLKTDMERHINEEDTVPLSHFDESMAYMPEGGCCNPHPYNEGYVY
# Sequence of ETV5 (P41161 whole entry): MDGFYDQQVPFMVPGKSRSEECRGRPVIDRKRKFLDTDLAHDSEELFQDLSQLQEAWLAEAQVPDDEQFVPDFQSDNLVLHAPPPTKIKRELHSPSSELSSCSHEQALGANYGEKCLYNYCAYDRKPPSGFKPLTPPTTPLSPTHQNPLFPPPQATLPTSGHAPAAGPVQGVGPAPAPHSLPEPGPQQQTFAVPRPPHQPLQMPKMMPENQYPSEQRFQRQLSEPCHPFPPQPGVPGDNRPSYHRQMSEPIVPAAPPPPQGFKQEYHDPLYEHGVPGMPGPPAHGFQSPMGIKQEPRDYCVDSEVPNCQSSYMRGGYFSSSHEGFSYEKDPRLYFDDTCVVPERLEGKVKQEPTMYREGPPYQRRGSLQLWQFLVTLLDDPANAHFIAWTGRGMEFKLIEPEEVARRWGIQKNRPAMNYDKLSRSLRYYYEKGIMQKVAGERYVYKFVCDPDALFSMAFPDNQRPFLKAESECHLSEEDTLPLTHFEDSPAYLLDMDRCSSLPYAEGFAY
# Sequence of ELF4 (Q99607 whole entry): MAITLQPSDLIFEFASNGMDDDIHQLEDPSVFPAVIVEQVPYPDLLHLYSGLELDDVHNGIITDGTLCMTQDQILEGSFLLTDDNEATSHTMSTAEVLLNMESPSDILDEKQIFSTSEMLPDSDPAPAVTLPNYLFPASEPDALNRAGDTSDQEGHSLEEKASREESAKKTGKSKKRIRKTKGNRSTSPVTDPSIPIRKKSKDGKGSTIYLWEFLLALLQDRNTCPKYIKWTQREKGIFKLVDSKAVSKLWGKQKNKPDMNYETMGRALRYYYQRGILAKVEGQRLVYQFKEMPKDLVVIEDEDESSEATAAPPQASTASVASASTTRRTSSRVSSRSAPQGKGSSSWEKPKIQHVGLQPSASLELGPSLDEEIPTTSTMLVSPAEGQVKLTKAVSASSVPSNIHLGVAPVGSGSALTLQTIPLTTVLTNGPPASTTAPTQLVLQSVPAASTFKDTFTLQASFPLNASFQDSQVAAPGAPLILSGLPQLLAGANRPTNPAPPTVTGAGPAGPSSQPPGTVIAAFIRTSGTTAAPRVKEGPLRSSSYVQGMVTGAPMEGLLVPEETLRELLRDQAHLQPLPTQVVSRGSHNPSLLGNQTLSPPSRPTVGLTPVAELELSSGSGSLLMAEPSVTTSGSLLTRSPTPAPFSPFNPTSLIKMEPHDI
# Sequence of CRX (O43186 whole entry): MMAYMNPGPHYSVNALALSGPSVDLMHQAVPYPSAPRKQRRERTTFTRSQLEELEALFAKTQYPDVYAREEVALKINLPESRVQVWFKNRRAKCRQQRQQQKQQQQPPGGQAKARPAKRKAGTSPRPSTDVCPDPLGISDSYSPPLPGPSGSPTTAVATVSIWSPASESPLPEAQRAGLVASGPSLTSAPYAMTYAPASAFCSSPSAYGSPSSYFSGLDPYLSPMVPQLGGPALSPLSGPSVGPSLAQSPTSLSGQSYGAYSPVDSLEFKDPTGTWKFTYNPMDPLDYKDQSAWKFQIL
# Sequence of HSF1 (Q00613 whole entry): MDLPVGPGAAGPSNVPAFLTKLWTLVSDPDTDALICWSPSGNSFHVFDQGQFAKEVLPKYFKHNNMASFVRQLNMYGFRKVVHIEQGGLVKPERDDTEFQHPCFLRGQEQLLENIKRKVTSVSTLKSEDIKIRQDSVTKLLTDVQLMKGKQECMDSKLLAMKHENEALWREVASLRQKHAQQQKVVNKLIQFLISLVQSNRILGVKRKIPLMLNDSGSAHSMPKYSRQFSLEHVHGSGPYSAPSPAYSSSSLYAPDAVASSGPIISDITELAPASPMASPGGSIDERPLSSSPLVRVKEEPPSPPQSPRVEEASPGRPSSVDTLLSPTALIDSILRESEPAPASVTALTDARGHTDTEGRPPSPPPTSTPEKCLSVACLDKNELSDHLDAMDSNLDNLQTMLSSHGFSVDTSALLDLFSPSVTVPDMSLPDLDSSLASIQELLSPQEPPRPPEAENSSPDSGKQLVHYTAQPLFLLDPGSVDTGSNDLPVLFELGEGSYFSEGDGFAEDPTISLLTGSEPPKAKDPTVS
# Sequence of SPIB (Q01892 whole entry): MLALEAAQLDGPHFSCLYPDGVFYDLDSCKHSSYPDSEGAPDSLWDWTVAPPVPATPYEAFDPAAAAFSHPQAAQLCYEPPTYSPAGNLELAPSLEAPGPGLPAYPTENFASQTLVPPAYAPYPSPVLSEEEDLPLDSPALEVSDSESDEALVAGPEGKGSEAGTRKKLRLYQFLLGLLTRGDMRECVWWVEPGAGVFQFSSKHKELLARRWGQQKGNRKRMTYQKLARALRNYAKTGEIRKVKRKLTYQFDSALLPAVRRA
# Sequence of ELF1 (P32519 whole entry): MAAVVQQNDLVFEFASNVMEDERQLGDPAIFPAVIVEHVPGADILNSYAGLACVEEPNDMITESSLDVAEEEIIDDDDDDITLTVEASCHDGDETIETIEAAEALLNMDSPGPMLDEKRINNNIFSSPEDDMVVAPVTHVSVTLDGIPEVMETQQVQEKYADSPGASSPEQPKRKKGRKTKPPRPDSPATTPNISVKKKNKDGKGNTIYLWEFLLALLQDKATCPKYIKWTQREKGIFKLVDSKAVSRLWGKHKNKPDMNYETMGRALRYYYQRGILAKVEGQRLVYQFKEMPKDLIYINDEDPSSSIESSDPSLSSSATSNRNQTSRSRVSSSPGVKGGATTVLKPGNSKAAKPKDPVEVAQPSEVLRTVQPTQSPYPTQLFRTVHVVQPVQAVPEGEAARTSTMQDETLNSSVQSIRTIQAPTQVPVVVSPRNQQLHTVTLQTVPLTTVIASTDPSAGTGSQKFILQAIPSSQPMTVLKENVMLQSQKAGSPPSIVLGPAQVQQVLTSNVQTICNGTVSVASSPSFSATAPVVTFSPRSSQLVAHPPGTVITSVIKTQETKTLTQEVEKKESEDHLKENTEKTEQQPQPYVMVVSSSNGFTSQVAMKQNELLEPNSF
sequence,measurement,setting,value
TCCTGG,binding signal,FLI1,"1.66 fold enrichment (6-mer frequency, TF over GST control)"
same,binding signal,ELK1,"1.47 fold enrichment (6-mer frequency, TF over GST control)"
same,binding signal,GABPA,"1.69 fold enrichment (6-mer frequency, TF over GST control)"
same,binding signal,ERG,"1.85 fold enrichment (6-mer frequency, TF over GST control)"
same,binding signal,ELF1,"1.69 fold enrichment (6-mer frequency, TF over GST control)"
same,binding signal,EHF,"1.66 fold enrichment (6-mer frequency, TF over GST control)"
same,binding signal,SPI1,"1.63 fold enrichment (6-mer frequency, TF over GST control)"
same,binding signal,SPIB,"1.74 fold enrichment (6-mer frequency, TF over GST control)"
same,binding signal,ELK3,"1.55 fold enrichment (6-mer frequency, TF over GST control)"
same,binding signal,FEV,"1.46 fold enrichment (6-mer frequency, TF over GST control)"
same,binding signal,ETV5,"1.68 fold enrichment (6-mer frequency, TF over GST control)"
same,binding signal,HSF1,"1.29 fold enrichment (6-mer frequency, TF over GST control)"
same,binding signal,SPIC,"1.54 fold enrichment (6-mer frequency, TF over GST control)"
same,binding signal,ELF4,"1.53 fold enrichment (6-mer frequency, TF over GST control)"
same,binding signal,ELK4,"1.38 fold enrichment (6-mer frequency, TF over GST control)"
same,binding signal,ETV2,"2.03 fold enrichment (6-mer frequency, TF over GST control)"
same,binding signal,ELF3,"1.17 fold enrichment (6-mer frequency, TF over GST control)"
same,binding signal,CRX,"1.27 fold enrichment (6-mer frequency, TF over GST control)"
same,binding signal,ETV1,"1.68 fold enrichment (6-mer frequency, TF over GST control)"
